Compound activity (PubChem BioAssay)
sPLA2-III inh = human group III sPLA2 inhibitors, primary screen, biochemical, QFRET, BODIPY PC-A2 liposome substrate. QFRET BODIPY PC-A2 liposome hydrolysis, fluorescence. inhibition, % at 12.2 µM. 370,000 compounds, 0.56% hits. AID 743126, 2013;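 active = inhibition above mean plus 3 SD of compounds lying within the high and low control bounds, cut at about 19% in these data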;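 also: 0% = median of test compound wells and 100% = no enzyme DMSO wells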
ADAM10 inh = human ADAM10 inhibitors, primary screen, biochemical, QFRET, HTS; recombinant ADAM10, EDANS/DABCYL FRET peptide cleavage, 3 h; Disintegrin and metalloproteinase domain-containing protein 10 (Homo sapiens), O14672; inhibition, % at 7 µM; 370,000 compounds, 0.62% hits;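 active = inhibition above a per-campaign cutoff equal to the mean of compounds falling between control-based bounds plus 3 SD, cut at about 20% in these data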;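 also: 0% = DMSO wells while the 100% control is not disclosed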
Target sequence (O14672 214-748 limits assumed): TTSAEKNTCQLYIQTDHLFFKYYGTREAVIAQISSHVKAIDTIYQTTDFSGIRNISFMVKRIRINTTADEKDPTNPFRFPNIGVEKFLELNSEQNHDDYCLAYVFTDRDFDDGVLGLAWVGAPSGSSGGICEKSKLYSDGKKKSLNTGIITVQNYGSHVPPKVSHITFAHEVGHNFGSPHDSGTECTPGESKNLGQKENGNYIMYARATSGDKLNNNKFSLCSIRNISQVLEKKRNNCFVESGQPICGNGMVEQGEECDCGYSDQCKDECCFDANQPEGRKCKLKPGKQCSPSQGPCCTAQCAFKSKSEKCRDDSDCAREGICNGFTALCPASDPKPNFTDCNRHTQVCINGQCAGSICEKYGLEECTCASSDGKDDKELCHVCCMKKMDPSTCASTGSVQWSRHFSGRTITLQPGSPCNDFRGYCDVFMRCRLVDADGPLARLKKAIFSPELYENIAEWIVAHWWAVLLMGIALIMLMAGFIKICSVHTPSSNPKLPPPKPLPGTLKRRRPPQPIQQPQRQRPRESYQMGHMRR
proKLK7 act = proKLK7 zymogen activators, primary screen, biochemical, fluorescence intensity | 370,000 compounds, 0.9% hits | activation, % at 7 µM | purified proKLK7, EDANS-DABCYL substrate fluorescence; 100% is mature enzyme control, 0% vehicle | Kallikrein-7 (Homo sapiens), P49862;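 active = activation above the mean of all tested compounds plus 3 SD, computed per campaign excluding outliers beyond control limits, cut at about 13% in these data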
ADAM17 inh = ADAM17 inhibitors, primary screen, biochemical, QFRET | 370,000 compounds, 0.83% hits | recombinant ADAM17, EDANS/DABCYL FRET peptide cleavage | AID 720648, 2013 | inhibition, % at 6.95 µM | Disintegrin and metalloproteinase domain-containing protein 17 (Homo sapiens), P78536;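 active = inhibition above the mean of compounds lying between control limits plus 3 SD, set per campaign, cut at about 8.5% in these data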;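 also: 0% = DMSO-only wells as the low control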
CendR NRP1 mod = modulators of CendR peptide binding to NRP-1, primary screen, biochemical, fluorescence polarization, uHTS | FAM-RPARPAR peptide binding to NRP-1 | 360,000 compounds, 0.85% hits | Neuropilin-1 (Homo sapiens), O14786 | inhibition, % at 25 µM;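 active = inhibition or corrected inhibition above about 18%, plus a signal ratio from 0.5 to 1.5, limit read from the data, passing the limit was not always enough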
ADAM10 ctr = ADAM10 inhibitors, counter-screen for ADAM17 exosite inhibitor project, biochemical, FRET, human ADAM10; shares compounds with ADAM17 inh; recombinant ADAM10, EDANS/DABCYL FRET peptide cleavage, 3 h; inhibition, % at 6.95 µM; 2,900 compounds, 47% hits;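 active = mean inhibition over the triplicate runs exceeds the activity threshold set in the earlier primary screen, cut at about 20% in these data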;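 also: 0% = DMSO wells and 100% = marimastat wells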
ADAM17 confirm = ADAM17 inhibitors, hit retest, confirmation, biochemical, QFRET peptide cleavage; inhibition, % at 6.95 µM; shares compounds with ADAM17 inh; 2,900 compounds, 65% hits; recombinant ADAM17, EDANS/DABCYL QFRET peptide cleavage;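 active = mean inhibition across replicates above the hit cutoff set in the primary screen, cut at about 8.5% in these data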;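 also: 0% = DMSO wells and 100% = marimastat wells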
* marks the source's active call; other numbers are inactive results; · = not tested or not shown; ! = not confirmed by another sample. Only some compounds are listed: those with a hit (about 3.4% of all), similar ones and a draw of the others.

SMILES | sPLA2-III inh | ADAM10 inh | proKLK7 act | ADAM17 inh | CendR NRP1 mod | ADAM10 ctr | ADAM17 confirm
CN(C)c1cccc(/C=C2\CC3(OC(=O)c4ccccc4)CCCN2C3)c1 (centres undefined) | 14 | -2 | 0 | -2 | · | · | ·
COc1ccc(C2CC(=O)C(c3cccc(OC)c3)=CN2Cc2ccccc2)cc1 (centres undefined) | -1 | -1 | 0 | 3 | · | · | ·
COC(=O)[C@]12C[C@H](CC(=O)NCc3cccs3)C(=O)N(CCC3=CCCCC3)C1=C[C@H](C(C)(C)C)O[C@@H]2C | 1 | 2 | 0 | 1 | · | · | ·
CCc1c(-c2cccc(F)c2)ncn1CCc1ccccc1OC | 7 | 17 | 0 | 2 | · | · | ·
Cc1ccc(SCCC(=O)Nc2ccc(Br)c(C)c2)cc1 | -7 | 19 | 0 | 12* | 0 | 31* | 17*
Cc1ccccc1OCCCSc1nc2ccccc2[nH]1 | -19 | 19 | 0 | 8.8* | 11 | 15 | 10*
O=C(OCc1ccccc1)N1CCC2CC1c1cc(N3CCN(C(=S)NCCc4ccccc4)CC3)ccc12 (centres undefined) | -1 | -4 | -1 | 1 | 16 | · | ·
COc1ccc(N=C2SC(CC(=O)Nc3ccc(F)cc3)C(=O)N2Cc2ccco2)cc1 (centres undefined) | -41 | 15 | 1 | 12* | 7 | 18 | 13*
Cn1c(Cn2c3ccccc3c3ccccc32)n[nH]c1=S | 7 | 17 | 0 | 10* | -8 | 12 | 7
O=S1(=O)c2ccc(Br)cc2OC[C@H](Cc2ccccc2)N1Cc1cn(Cc2ccc(Br)cc2)nn1 | 7 | -3 | 0 | 3 | · | · | ·
Cc1ccc(C(C(=O)NCc2ccco2)N(CCc2ccccc2)C(=O)Cn2nnc3ccccc32)o1 (centres undefined) | -6 | 7 | 0 | 10* | -2 | 18 | 10*
COC(=O)C1CN(CCO)CCS(=O)(=O)N1Cc1cn(Cc2ccccc2Br)nn1 (centres undefined) | 2 | -1 | 0 | -3 | · | · | ·
CC(C)C(=O)OCCCN1C(=O)CCC12CCC(c1ccccc1)CC2 (centres undefined) | -5 | 1 | 0 | -1 | · | · | ·
Cc1ccc(NC(=O)C(OC(=O)c2cc(C)oc2C)c2ccccc2)cc1 (centres undefined) | -31 | 14 | 0 | 11* | 0 | 16 | 12*
Cc1cc(C)cc(NC(=O)C(=O)NCCc2c[nH]c3ccccc23)c1 | -78 | 27* | 0 | 11* | -9 | 21* | 11*
CCOC(=O)c1sc(NC(=O)c2ccc(OC)cc2)nc1C | 2 | -4 | 0 | 1 | 10 | · | ·
CCC(Oc1ccc2c(=O)c(-c3ccccc3OC)coc2c1)C(=O)OCc1ccccc1 (centres undefined) | -8 | 17 | 1 | 11* | -4 | 27* | 12*
O=C(N[C@@H](Cc1cccnc1)C(=O)N1CCC[C@H]1C(=O)NCCc1ccccc1Cl)c1ccc(Cl)cc1Cl | 1 | -13 | 1 | -5 | · | · | ·
COc1ccccc1NS(=O)(=O)c1cc(N/C(=N/S(=O)(=O)c2ccccc2)c2ccc(F)cc2)ccc1Cl | -16 | -9 | 0 | 6 | 7 | · | ·
COC(=O)c1cc(NS(=O)(=O)c2ccc(N3CCCCC3)c([N+](=O)[O-])c2)cc(C(=O)OC)c1 | -43 | 18 | 0 | 6 | 0 | · | ·
